# B1: unnamed (peptide)
# chain: IPSRPAPKPPSSASA
# B2: unnamed (peptide)
# chain: NIKVLLNPKLGKPVK
# Columns and labels:
# Assay in all cases: SPOT peptide array binding signal intensity (averaged, normalized) (arbitrary units (background-subtracted, floor 0; scale differs between SH3 domains)); higher = stronger binding of the SH3 domain to the peptide
# [1] = biological target: AgAbp1
# Procedure, shortened: (§1)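 Cellulose membranes carried synthetic 15-mer peptides with cysteines swapped for serines. These were incubated overnight at 4°C with 10 μg/ml of GST-fused SH3 domains from four yeast species in TBS-based blocking buffer. Binding signal, detected with anti-GST antibody and quantified in Genespotter, is the normalized, background-subtracted spot intensity averaged over replicates, in arbitrary units specific to each domain.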
# [2] = biological target: AgBbc1
# Procedure, shortened: as §1
# [3] = biological target: AgBem1-D1
# Procedure, shortened: as §1
# [4] = biological target: AgBzz1-D1
# Procedure, shortened: as §1
# [5] = biological target: AgBzz1-D2
# Procedure, shortened: as §1
# [6] = biological target: AgCyk3
# Procedure, shortened: as §1
# [7] = biological target: AgFus1
# Procedure, shortened: as §1
# [8] = biological target: AgHof1
# Procedure, shortened: as §1
# [9] = biological target: AgHse1
# Procedure, shortened: as §1
# [10] = biological target: AgLsb1
# Procedure, shortened: as §1
# [11] = biological target: AgLsb4
# Procedure, shortened: as §1
# [12] = biological target: AgMyo5
# Procedure, shortened: as §1
# [13] = biological target: AgNbp2
# Procedure, shortened: as §1
# [14] = biological target: AgRvs167
# Procedure, shortened: as §1
# [15] = biological target: AgSho1
# Procedure, shortened: as §1
# [16] = biological target: AgSla1-D1-D2
# Procedure, shortened: as §1
# [17] = biological target: AgSla1-D3
# Procedure, shortened: as §1
# [18] = biological target: CaAbp1-D1
# Procedure, shortened: as §1
# [19] = biological target: CaAbp1-D2
# Procedure, shortened: as §1
# [20] = biological target: CaBbc1
# Procedure, shortened: as §1
# [21] = biological target: CaBem1-D1
# Procedure, shortened: as §1
# [22] = biological target: CaBzz1-D1
# Procedure, shortened: as §1
# [23] = biological target: CaBzz1-D2
# Procedure, shortened: as §1
# [24] = biological target: CaCyk3
# Procedure, shortened: as §1
# [25] = biological target: CaFus1
# Procedure, shortened: as §1
# [26] = biological target: CaHof1
# Procedure, shortened: as §1
# [27] = biological target: CaHse1
# Procedure, shortened: as §1
# [28] = biological target: CaLsb1
# Procedure, shortened: as §1
# [29] = biological target: CaLsb4
# Procedure, shortened: as §1
# [30] = biological target: CaMyo5
# Procedure, shortened: as §1
# [31] = biological target: CaNbp2
# Procedure, shortened: as §1
# [32] = biological target: CaRvs167
# Procedure, shortened: as §1
# [33] = biological target: CaRvs167-3
# Procedure, shortened: as §1
# [34] = biological target: CaSho1
# Procedure, shortened: as §1
# [35] = biological target: CaSla1-D1-D2
# Procedure, shortened: as §1
# [36] = biological target: CaSla1-D3
# Procedure, shortened: as §1
# [37] = biological target: ScAbp1
# Procedure, shortened: as §1
# [38] = biological target: ScBbc1
# Procedure, shortened: as §1
# [39] = biological target: ScBem1-D1
# Procedure, shortened: as §1
# [40] = biological target: ScBzz1-D1
# Procedure, shortened: as §1
# [41] = biological target: ScBzz1-D2
# Procedure, shortened: as §1
# [42] = biological target: ScCyk3
# Procedure, shortened: as §1
# [43] = biological target: ScFus1
# Procedure, shortened: as §1
# [44] = biological target: ScHof1
# Procedure, shortened: as §1
# [45] = biological target: ScHse1
# Procedure, shortened: as §1
# [46] = biological target: ScLsb1
# Procedure, shortened: as §1
# [47] = biological target: ScLsb2
# Procedure, shortened: as §1
# [48] = biological target: ScLsb3
# Procedure, shortened: as §1
# [49] = biological target: ScLsb4
# Procedure, shortened: as §1
# [50] = biological target: ScMyo3
# Procedure, shortened: as §1
# [51] = biological target: ScMyo5
# Procedure, shortened: as §1
# [52] = biological target: ScNbp2
# Procedure, shortened: as §1
# [53] = biological target: ScPex13
# Procedure, shortened: as §1
# [54] = biological target: ScRvs167
# Procedure, shortened: as §1
# [55] = biological target: ScSho1
# Procedure, shortened: as §1
# [56] = biological target: ScSla1-D1-D2
# Procedure, shortened: as §1
# [57] = biological target: ScSla1-D3
# Procedure, shortened: as §1
# [58] = biological target: SpAbp1-D1
# Procedure, shortened: as §1
# [59] = biological target: SpBbc1
# Procedure, shortened: as §1
# [60] = biological target: SpBzz1-D1
# Procedure, shortened: as §1
# [61] = biological target: SpBzz1-D2
# Procedure, shortened: as §1
# [62] = biological target: SpCyk3
# Procedure, shortened: as §1
# [63] = biological target: SpHof1
# Procedure, shortened: as §1
# [64] = biological target: SpHof1-2
# Procedure, shortened: as §1
# [65] = biological target: SpHof1-3
# Procedure, shortened: as §1
# [66] = biological target: SpHse1
# Procedure, shortened: as §1
# [67] = biological target: SpLsb1
# Procedure, shortened: as §1
# [68] = biological target: SpLsb4
# Procedure, shortened: as §1
# [69] = biological target: SpMyo1
# Procedure, shortened: as §1
# [70] = biological target: SpNbp2
# Procedure, shortened: as §1
# [71] = biological target: SpPex13
# Procedure, shortened: as §1
# [72] = biological target: SpRvs167
# Procedure, shortened: as §1
# [73] = biological target: SpSla1-D1-D2
# Procedure, shortened: as §1
# [74] = biological target: SpSla1-D3
# Procedure, shortened: as §1
binder,measurement,setting,value
B1,SPOT peptide array binding signal intensity,[1],14
same,SPOT peptide array binding signal intensity,[2],289
same,SPOT peptide array binding signal intensity,[3],35
same,SPOT peptide array binding signal intensity,[4],18
same,SPOT peptide array binding signal intensity,[5],19
same,SPOT peptide array binding signal intensity,[6],1
same,SPOT peptide array binding signal intensity,[7],≤ 0
same,SPOT peptide array binding signal intensity,[8],≤ 0
same,SPOT peptide array binding signal intensity,[9],50.5
same,SPOT peptide array binding signal intensity,[10],475
same,SPOT peptide array binding signal intensity,[11],12
same,SPOT peptide array binding signal intensity,[12],1790
same,SPOT peptide array binding signal intensity,[13],8100
same,SPOT peptide array binding signal intensity,[14],1.67
same,SPOT peptide array binding signal intensity,[15],≤ 0
same,SPOT peptide array binding signal intensity,[16],16
same,SPOT peptide array binding signal intensity,[17],3.25
same,SPOT peptide array binding signal intensity,[18],102
same,SPOT peptide array binding signal intensity,[19],128
same,SPOT peptide array binding signal intensity,[20],1300
same,SPOT peptide array binding signal intensity,[21],1620
same,SPOT peptide array binding signal intensity,[22],1550
same,SPOT peptide array binding signal intensity,[23],1510
same,SPOT peptide array binding signal intensity,[24],190
same,SPOT peptide array binding signal intensity,[25],30
same,SPOT peptide array binding signal intensity,[26],≤ 0
same,SPOT peptide array binding signal intensity,[27],1.25
same,SPOT peptide array binding signal intensity,[28],1.25
same,SPOT peptide array binding signal intensity,[29],53.5
same,SPOT peptide array binding signal intensity,[30],156
same,SPOT peptide array binding signal intensity,[31],4920
same,SPOT peptide array binding signal intensity,[32],17
same,SPOT peptide array binding signal intensity,[33],2
same,SPOT peptide array binding signal intensity,[34],≤ 0
same,SPOT peptide array binding signal intensity,[35],2030
same,SPOT peptide array binding signal intensity,[36],46.5
same,SPOT peptide array binding signal intensity,[37],65
same,SPOT peptide array binding signal intensity,[38],502
same,SPOT peptide array binding signal intensity,[39],≤ 0
same,SPOT peptide array binding signal intensity,[40],16
same,SPOT peptide array binding signal intensity,[41],10
same,SPOT peptide array binding signal intensity,[42],≤ 0
same,SPOT peptide array binding signal intensity,[43],4
same,SPOT peptide array binding signal intensity,[44],1
same,SPOT peptide array binding signal intensity,[45],40
same,SPOT peptide array binding signal intensity,[46],6
same,SPOT peptide array binding signal intensity,[47],55
same,SPOT peptide array binding signal intensity,[48],197
same,SPOT peptide array binding signal intensity,[49],9
same,SPOT peptide array binding signal intensity,[50],3540
same,SPOT peptide array binding signal intensity,[51],1990
same,SPOT peptide array binding signal intensity,[52],5880
same,SPOT peptide array binding signal intensity,[53],2620
same,SPOT peptide array binding signal intensity,[54],149
same,SPOT peptide array binding signal intensity,[55],≤ 0
same,SPOT peptide array binding signal intensity,[56],6020
same,SPOT peptide array binding signal intensity,[57],233
same,SPOT peptide array binding signal intensity,[58],40
same,SPOT peptide array binding signal intensity,[59],65
same,SPOT peptide array binding signal intensity,[60],404
same,SPOT peptide array binding signal intensity,[61],71.5
same,SPOT peptide array binding signal intensity,[62],2
same,SPOT peptide array binding signal intensity,[63],≤ 0
same,SPOT peptide array binding signal intensity,[64],≤ 0
same,SPOT peptide array binding signal intensity,[65],≤ 0
same,SPOT peptide array binding signal intensity,[66],52
same,SPOT peptide array binding signal intensity,[67],13.5
same,SPOT peptide array binding signal intensity,[68],136
same,SPOT peptide array binding signal intensity,[69],3740
same,SPOT peptide array binding signal intensity,[70],65
same,SPOT peptide array binding signal intensity,[71],93.5
same,SPOT peptide array binding signal intensity,[72],202
same,SPOT peptide array binding signal intensity,[73],≤ 0
same,SPOT peptide array binding signal intensity,[74],3
B2,SPOT peptide array binding signal intensity,[61],≤ 0
same,SPOT peptide array binding signal intensity,[62],≤ 0
same,SPOT peptide array binding signal intensity,[63],75.5
same,SPOT peptide array binding signal intensity,[64],13
same,SPOT peptide array binding signal intensity,[65],640
same,SPOT peptide array binding signal intensity,[66],558
same,SPOT peptide array binding signal intensity,[67],1.75
same,SPOT peptide array binding signal intensity,[68],26
same,SPOT peptide array binding signal intensity,[69],≤ 0
same,SPOT peptide array binding signal intensity,[70],95.5
same,SPOT peptide array binding signal intensity,[71],13
same,SPOT peptide array binding signal intensity,[72],18.2
same,SPOT peptide array binding signal intensity,[73],≤ 0
same,SPOT peptide array binding signal intensity,[74],4
